# Laboratory results from ChEMBL document CHEMBL1201862, “PubChem BioAssay data set” (2004).
# Out of some 400,000 compounds screened, about 2,100 (0.53%) were called active. Roughly 14% stayed inconclusive and do not appear here. No rule for the calls is given here. The sample as a whole holds a higher share of actives than the screen did.
# Molecular target: Ataxin-2 (Homo sapiens) (UniProt Q99700)
# Assay: qHTS for Inhibitors of ATXN expression.
# Type: functional
# Ataxin-2 (Homo sapiens), sequence (Q99700 whole entry): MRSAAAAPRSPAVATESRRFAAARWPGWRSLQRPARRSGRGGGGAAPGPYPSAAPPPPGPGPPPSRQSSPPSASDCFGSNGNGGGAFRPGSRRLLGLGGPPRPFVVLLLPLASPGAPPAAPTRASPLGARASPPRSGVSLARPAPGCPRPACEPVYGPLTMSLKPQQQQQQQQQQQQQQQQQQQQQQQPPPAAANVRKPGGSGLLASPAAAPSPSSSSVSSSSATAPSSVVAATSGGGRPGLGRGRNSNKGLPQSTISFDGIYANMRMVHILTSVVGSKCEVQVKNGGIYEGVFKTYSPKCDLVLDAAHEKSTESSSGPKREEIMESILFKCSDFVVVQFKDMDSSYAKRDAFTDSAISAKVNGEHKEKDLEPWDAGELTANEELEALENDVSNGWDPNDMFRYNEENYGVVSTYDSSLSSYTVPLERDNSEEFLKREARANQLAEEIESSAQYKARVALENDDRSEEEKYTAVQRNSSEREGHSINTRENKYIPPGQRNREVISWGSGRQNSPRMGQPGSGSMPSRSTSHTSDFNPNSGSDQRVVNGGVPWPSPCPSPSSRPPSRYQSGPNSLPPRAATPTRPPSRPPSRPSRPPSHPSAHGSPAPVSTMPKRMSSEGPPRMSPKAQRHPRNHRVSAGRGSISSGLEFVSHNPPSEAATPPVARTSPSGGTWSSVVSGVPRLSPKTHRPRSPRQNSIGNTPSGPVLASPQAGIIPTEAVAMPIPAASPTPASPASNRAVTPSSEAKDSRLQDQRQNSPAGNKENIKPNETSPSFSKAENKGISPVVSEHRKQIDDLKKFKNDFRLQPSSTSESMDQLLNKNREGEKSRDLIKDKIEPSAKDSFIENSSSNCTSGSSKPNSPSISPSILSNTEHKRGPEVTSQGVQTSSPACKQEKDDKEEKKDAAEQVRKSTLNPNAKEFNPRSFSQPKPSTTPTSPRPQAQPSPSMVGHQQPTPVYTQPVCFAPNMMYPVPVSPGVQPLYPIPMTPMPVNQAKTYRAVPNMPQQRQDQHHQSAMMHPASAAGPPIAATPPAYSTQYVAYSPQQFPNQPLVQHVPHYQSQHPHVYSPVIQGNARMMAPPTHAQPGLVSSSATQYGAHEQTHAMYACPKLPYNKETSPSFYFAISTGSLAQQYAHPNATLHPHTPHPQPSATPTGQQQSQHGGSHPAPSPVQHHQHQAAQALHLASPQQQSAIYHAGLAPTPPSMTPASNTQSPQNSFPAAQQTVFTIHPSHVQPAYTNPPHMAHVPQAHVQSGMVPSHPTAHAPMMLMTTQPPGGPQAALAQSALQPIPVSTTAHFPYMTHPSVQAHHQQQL
row,Compound,Potency
1,COc1ccc(CN(C)Cc2c(O)ccc3cc(Br)ccc23)cc1OC,inactive
2,O=C(NCc1ccccc1Cl)C1CCCO1 (centres undefined),inactive
3,COc1ccc(-c2csc(NC(=O)CSc3nnnn3C)n2)c(OC)c1,inactive
4,COc1ccc(C(=O)/C=C/C(=O)N(CC(=O)NC2CCCCC2)Cc2ccccc2OC)c(O)c1,26.7 µM (active)
5,OC(CNCCc1ccc(C(F)(F)F)cc1)COc1ccc2ccccc2c1 (centres undefined),25.1 µM (active)
6,COc1ccc(C2C=C(c3ccc(C)c(C)c3)Nc3ncnn32)c(OC)c1OC (centres undefined),inactive
7,CCN1C/C(=C\c2cc(OC)c(OC)c(OC)c2)C2=NN(c3ccccc3)C(c3cc(OC)c(OC)c(OC)c3)C2C1 (centres undefined),inactive
8,CC1=NN(c2ccccc2)C(=O)/C1=C/C=C/c1ccc(N(C)C)cc1,17.8 µM (active)
9,CC1CC(=O)Nc2ccccc2N1C(=O)COc1ccccc1C(N)=O (centres undefined),inactive
10,CNC(=O)/C(C#N)=C/c1ccc(-c2nc3ccccc3s2)o1,inactive
11,COc1ccc(CNC(=O)C(C#N)c2nc3ccccc3nc2N2CCCC2)cc1 (centres undefined),inactive
12,CCOC(=O)NC(=O)/C(=C/Nc1ccc(Cl)c(Cl)c1Cl)C(C)=O,inactive
13,COC(=O)c1c(C)nc2nonc2c1N,inactive
14,Cc1ccc2[nH]c(-c3ccc(SCC(=O)Nc4nnc(C)s4)nc3)nc2c1,23.8 µM (active)
15,Brc1cccc(OCCN2CCc3ccccc3C2)c1,inactive
16,NC(Cc1ccc([N+](=O)[O-])cc1)=NOC(=O)c1cccc(Br)c1,inactive
17,O=C(O)c1ccn2c(C(=O)c3ccc(Cl)cc3)c(-c3ccccc3)cc2c1,inactive
18,COc1ccc(-c2csc(-c3cccs3)n2)cc1OC,inactive
19,CCOC(=O)c1nc(S(C)(=O)=O)ncc1Cl,39.8 µM (active)
20,CCc1c(O)nc2c(c(C)nn2-c2ccccc2)c1C,inactive
21,CCOCCCn1c(=N)c(C(=O)NC2CCCCC2)cc2c(=O)n3ccccc3nc21,inactive
22,COCC1CCCN(Cc2cn(-c3ccccc3F)nc2-c2cc(C)sc2C)C1 (centres undefined),inactive

row,Compound,Potency
1,Cc1cc(N2CCN(C(=O)c3ccco3)CC2)n2nc(-c3cccc(Cl)c3)cc2n1,35.5 µM (active)
2,Cc1nn2c(-c3ccccc3)c(-c3ccccc3)nc2nc1O,inactive
3,CCCCC[C@H](O)/C=C/[C@H]1CCC(=O)[C@@H]1CCCCCCC(=O)N1CCCCC1CO (some centres undefined),39.8 µM (active)
4,CCc1c(C)c2ccc(O)c(CN3CCCC3)c2oc1=O,inactive
5,COc1ccc(C(=O)/C=C/c2cn(CC(O)CN3CCN(C)CC3)c3ccccc23)cc1OC (centres undefined),inactive
6,O=C(CCl)N1CCCC1c1ccc2c(c1)OCCO2 (centres undefined),35.5 µM (active)
7,Cc1ccc(N2C(=O)C(Cl)=C(N3CCCCCC3)C2=O)c(C)c1,inactive
8,CCCc1cc(=O)oc2c(CN3CCCC3)c(O)c(Cl)cc12,inactive
9,COc1ccccc1OCCCC(=O)NCc1ccco1,inactive
10,CC(C)C[C@H](NC(=O)c1[nH]cnc1C(=O)N[C@@H](C)C(=O)OC(C)(C)C)C(=O)OC(C)(C)C,35.5 µM (active)
11,Nc1ccc2c3[nH]c4cc(N)ccc4cc-3nc2c1,inactive
12,CC1C(=O)N(Cc2cn(CCC3OCCO3)nn2)CCS(=O)(=O)N1Cc1ccc(-c2ccc(Cl)c(Cl)c2)cc1 (centres undefined),31.6 µM (active)
13,Cc1cc(/C=c2\sc3nc4ccccc4n3c2=O)c(C)n1-c1ccc(C(=O)O)cc1,inactive
14,COc1cc2nc(N3CCN(c4cc(C)ccc4C)CC3)nc(N)c2cc1OC,39.8 µM (active)
15,CCOC(=O)c1nc(Nc2ccccc2CC)c2ccccc2n1,inactive
16,CCOC1=C2CN(S(=O)(=O)c3ccc(C)cc3)[C@H](c3cccc4ccccc34)C[C@H]2C(C#N)(C#N)C(C#N)(C#N)C1,12.6 µM (active)
17,COc1cc2c(cc1NC(=O)C(Cl)Cl)-c1ccc(NC(=O)C(Cl)Cl)cc1C2,16.8 µM (active)
18,COC(=O)c1cc(-n2cccc2)ccc1N1CCOCC1,inactive
19,CC(=O)c1ccc2noc(-c3ccc(C)cc3)c2c1,inactive
20,Cc1ccc(N2C(=O)CC(Sc3nc4ccccc4o3)C2=O)cc1Cl (centres undefined),39.8 µM (active)
21,COc1ccc2[nH]cc(/C=C/C(=O)c3ccccc3)c2c1,inactive
22,COc1cccc2c3c(c(C)nc12)CCN3c1ccccc1,inactive

row,Compound,Potency
1,CCOC(=O)C1CCN(C(=O)Cn2c(=O)c3cccn3c3cccnc32)CC1,inactive
2,CCOC(=O)c1c(NC(=O)C(NCCN(C)C)c2ccccc2)sc2c1CCCC2 (centres undefined),39.8 µM (active)
3,CN(C)/C=N/C(=S)Nc1ccc(Cl)cc1,inactive
4,COc1ccccc1[C@@H]1C(c2ccccc2)=NN(c2ccc(Br)cc2)[C@H]1C(=O)N1CCOC1=O,inactive
5,CCCCC[C@@H](C)N1C[C@@H](COCc2ccccc2)Oc2cc(N3CC[C@@H](O)C3)ccc2S1(=O)=O,25.1 µM (active)
6,CCOc1ccc(NC(=O)COC(=O)CNC(=O)c2ccc(-c3ccccc3)cc2)cc1,inactive
7,CCOC(=O)CC1(C)c2nc(NC(C)=O)sc2Cc2sc(NC(C)=O)nc21,inactive
8,Cc1cc(C)cc(NC(=O)c2sc3nc(C)cc(C)c3c2N)c1,inactive
9,COc1ccccc1NC(=O)C(C)Sc1nccn1C (centres undefined),inactive
10,Cc1ccc(C)c(OC(=O)c2cccnc2)c1,inactive
11,O=C1/C(=C/c2ccco2)Oc2c1ccc(O)c2CN1CCCCC1,inactive
12,Cc1ccc(C(=O)c2no[n+]([O-])c2C(=O)c2ccc(C)cc2)cc1,31.6 µM (active)
13,CC1(Cc2cccc(C(F)(F)F)c2)C(=O)Nc2ccc(-c3ccc(F)c(Cl)c3)cc21 (centres undefined),39.8 µM (active)
14,CC(=O)C1CCC2C3CC=C4CC(SC(=N)N)CCC4(C)C3CCC12C (centres undefined),37.7 µM (active)
15,O=C1c2cccc3c(N4CCCCC4)ccc(c23)C(=O)N1c1cccc(O)c1,inactive
16,CC(Oc1ccc(Cl)cc1)C(=O)Nc1sccc1C(N)=O (centres undefined),inactive
17,O=C1CS/C(=N/N=C/c2ccccc2)N1Cc1ccco1,inactive
18,COCCCn1c(=N)c(C(=O)NCc2ccco2)cc2c(=O)n3ccccc3nc21,inactive
19,O=C(NC1CCCC1)c1cccc2c1C(=O)c1ccc(/C=C/c3ccccc3)cc1S2(=O)=O,inactive
20,COc1ccc(C(=O)Nc2ccc(S(=O)(=O)Nc3nccc(C)n3)cc2)cc1[N+](=O)[O-],inactive
